# Screening results from PubChem BioAssay.
# In the library only some 1.1% were active in any assay of this set; here they are far more common.
# NSD2 HMT inh = NSD2 (human) methyltransferase inhibition; O96028; inhibition, % at 12.5 µM; NSD2 peptide methylation, AlphaScreen, 120 min; AID 743445; 310,000 compounds, 0.54% hits; in the data active = inhibition above about 50%
# Target sequence (O96028 whole entry, looked up): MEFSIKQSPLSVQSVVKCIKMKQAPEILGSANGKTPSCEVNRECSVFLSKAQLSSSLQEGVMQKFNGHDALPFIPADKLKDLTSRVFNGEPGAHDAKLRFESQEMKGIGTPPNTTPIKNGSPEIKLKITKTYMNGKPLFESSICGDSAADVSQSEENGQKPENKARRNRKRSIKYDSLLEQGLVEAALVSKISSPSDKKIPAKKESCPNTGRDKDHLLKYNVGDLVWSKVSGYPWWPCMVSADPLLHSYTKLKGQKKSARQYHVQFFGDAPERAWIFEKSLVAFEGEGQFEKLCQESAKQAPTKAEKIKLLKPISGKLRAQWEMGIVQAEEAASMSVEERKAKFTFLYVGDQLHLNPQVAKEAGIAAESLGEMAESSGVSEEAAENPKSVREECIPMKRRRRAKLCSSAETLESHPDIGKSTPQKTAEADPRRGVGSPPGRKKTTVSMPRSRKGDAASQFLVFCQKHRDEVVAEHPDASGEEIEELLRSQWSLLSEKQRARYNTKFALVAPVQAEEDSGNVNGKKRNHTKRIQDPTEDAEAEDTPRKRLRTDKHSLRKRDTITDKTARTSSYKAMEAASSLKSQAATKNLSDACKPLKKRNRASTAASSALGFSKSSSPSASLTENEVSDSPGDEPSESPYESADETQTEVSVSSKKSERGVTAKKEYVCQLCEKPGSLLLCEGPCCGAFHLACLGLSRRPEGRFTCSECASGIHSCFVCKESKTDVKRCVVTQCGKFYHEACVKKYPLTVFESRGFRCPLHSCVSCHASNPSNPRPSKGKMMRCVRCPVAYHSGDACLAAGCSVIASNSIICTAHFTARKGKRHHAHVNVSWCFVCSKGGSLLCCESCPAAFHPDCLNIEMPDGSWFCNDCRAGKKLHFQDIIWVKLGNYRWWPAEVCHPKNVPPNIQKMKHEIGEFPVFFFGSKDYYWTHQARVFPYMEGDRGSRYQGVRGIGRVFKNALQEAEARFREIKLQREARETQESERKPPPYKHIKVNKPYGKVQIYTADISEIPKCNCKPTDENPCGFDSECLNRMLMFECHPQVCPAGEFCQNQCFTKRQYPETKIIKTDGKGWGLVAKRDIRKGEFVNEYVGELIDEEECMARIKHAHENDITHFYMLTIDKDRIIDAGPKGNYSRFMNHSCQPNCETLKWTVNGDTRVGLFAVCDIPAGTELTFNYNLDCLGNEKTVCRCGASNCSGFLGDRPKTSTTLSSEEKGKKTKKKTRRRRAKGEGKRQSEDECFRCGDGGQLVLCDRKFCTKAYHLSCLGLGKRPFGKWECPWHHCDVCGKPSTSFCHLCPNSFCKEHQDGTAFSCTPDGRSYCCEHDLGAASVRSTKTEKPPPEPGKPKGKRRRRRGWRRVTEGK
# Casp6 inh = inhibitors of human caspase-6 | P55212 | purified caspase-6, Z-VEID-R110 cleavage fluorescence | inhibition, % at 12.5 µM | 350,000 compounds, 0.53% hits;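 active = mean inhibition across replicates at least about 35%, with every replicate also reaching that limit, limit read from the data; inconclusive = only one of the two criteria met; inactive = neither criterion met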;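 also: 0% = median of neutral control wells and 100% = no fluorescence left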
# C-LANA FP = inhibitors of KSHV LANA C-terminal domain DNA binding; 340,000 compounds, 0.078% hits; MBP-C-LANA/FAM-LBS DNA binding, fluorescence polarization; inhibition, % at 9 µM;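 active = highest replicate inhibition at or above 60% at 9 µM, even if other replicates fall short; inactive = all replicates below 60% inhibition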;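 also: 0% = neutral control wells and 100% = 4 µM acridine orange control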
# HDAC3 inh = human HDAC3 inhibition; inhibition, % at 8.3 µM; 320,000 compounds, 0.15% hits; AID 2718; O15379; recombinant HDAC3, fluorogenic peptide/trypsin coupled, fluorescence; in the data active = inhibition above about 26%, passing the limit was not always enough; inconclusive = no clear call, values can overlap the other calls
# Keap1-Nrf2 PPI = Keap1-Nrf2 (human) interaction inhibition; Q14145; Keap1 Kelch-Nrf2 peptide fluorescence polarization, 1536-well; inhibition, % at 9.4 µM; 340,000 compounds, 0.15% hits; AID 504523; in the data active = inhibition above about 12%; inconclusive = no clear call, values can overlap the other calls; inactive = below about 7.3%;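 also: human Keap1 Kelch domain with fluorescein labeled Nrf2 9mer peptide probe; 0% = neutral control wells and 100% = peptide positive control; higher means more block of Keap1 binding to Nrf2 peptide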
# N-glyco inh = blocks N-linked glycosylation in D54 reporter cells; 360,000 compounds, 0.23% hits; reporter increase, % at 12.5 µM; D54 ERlucT glycosylation luciferase reporter, 24 h; percent of 100 nM tunicamycin response; AID 588692;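 active = mean luciferase reporter signal, scaled so untreated is 0 and the glycosylation-blocking control 100, at or above a set limit in every replicate; inconclusive = mean reaches the limit but not every replicate does; inactive = mean below the limit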;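 also: luciferase carries N-glycosylation sites so blocking glycosylation raises the light; 0% = median of neutral control wells and 100% = median of 100 nM tunicamycin wells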
# Alpha artifact = counter-screen for NSD2 inhibitors: AlphaScreen artifacts; AC35, µM (highest dose often 10 µM), inactives show at the top dose activity change, negative = signal loss; shares compounds with NSD2 HMT inh; AlphaScreen artifact counterscreen, preloaded methylated H4 peptide; 1,500 compounds, 9.4% hits; call rule not given here
# * hit, by the source's call; ? = inconclusive; · = no result given; + = active, no number.
SMILES,NSD2 HMT inh,Casp6 inh,C-LANA FP,HDAC3 inh,Keap1-Nrf2 PPI,N-glyco inh,Alpha artifact
O=C(NCc1ccc(F)cc1)C1CCCN1S(=O)(=O)c1ccccc1C(F)(F)F (stereo unspecified),136.7*,0.3,0.4,3.7,-7.6,0.5,-2.5%
O=c1cc(-c2ccc(O)c(O)c2)oc2cc(O[C@@H]3O[C@H](CO)[C@@H](O)[C@H](O)[C@H]3O)cc(O)c12,·,·,35.5,7.8,-4.4,-0.2,·
CCCCN(C(=O)c1cccc(N2C(=O)c3ccccc3C2=O)c1)c1c(N)n(CC(C)C)c(=O)[nH]c1=O,2.7,1.5,1.0,-2.2,-3.5,0.6,·
O=C(O)c1ccc2nc(-c3ccco3)c(-c3ccco3)nc2c1,185.7*,71.6*,29.8,·,5.3,2.8,-8.2%
CC(=O)Nc1ccc(SCCC2CCCCN2C)cc1 (stereo unspecified),88.0*,-9.4,-0.5,-2.5,-2.0,0.9,-6.0%
FC(F)(F)c1ccc(N/N=C/c2cccnc2)nc1,116.3*,0.0,-0.4,0.5,-1.9,1.1,-2.4%
Nc1c(Br)cc(Br)c2c1[nH]c(=O)c1ccccc12,73.1*,38.8*,·,·,·,0.8,-7.7%
CN(C)c1ccc(/C=C2/C[N+](C)(C)C/C(=C/c3ccc(N(C)C)cc3)C2=O)cc1,66.2*,8.2,-11.4,·,-48.8,5.9,9.46µM*
O=C(NCC[C@@H]1CC[C@@H](NS(=O)(=O)c2ccccc2)[C@H](CO)O1)c1cc(Cl)cc(Cl)c1,·,0.4,·,·,·,·,·
COc1ccc(C=C(c2nc3ccccc3s2)c2nc3ccccc3s2)cc1O,58.6*,·,-3.1,1.8,-7.2,29.0*,-10.0%
COc1cn(-c2ccccc2)nc1C(=O)NCc1ccccc1,79.5*,-0.8,-0.5,-4.1,1.2,1.1,-4.5%
CCOC(=O)CN(C(=O)COc1nc(-c2ccccc2)cc(C)c1C#N)c1ccccc1,70.7*,0.7,0.2,3.7,-0.8,0.6,-0.9%
Cc1cccc(C(=O)NCC(=O)OCc2nnc(-c3ccccc3)o2)c1,+,0.3,1.5,-17.9,-5.4,0.9,-0.7%
Cc1cccc(C(=O)NCc2nnc(SCC(=O)Nc3nnc(C)s3)n2C)c1,89.9*,-2.0,-1.6,1.5,-7.8,0.8,-1.7%
C[C@H](O)C#Cc1ccc([C@@H]2[C@@H](CO)N3CCCCN(C(=O)c4ccc5c(c4)OCO5)C[C@H]23)cc1,·,0.1,·,·,·,·,·
CC(=O)Nc1ccc(Nc2c3c4c(cccc4n(C)c2=O)C(=O)c2ccccc2-3)cc1,-0.1,-1.0,1.6,11.1,3.0,-5.3,·
O=C(C[C@@H]1C=C[C@H](NC(=O)C2CCC2)[C@@H](CO)O1)NCCCN1CCOCC1,·,-6.9,·,·,·,·,·
CO[C@H]1CN(C)C(=O)c2ccc(NS(=O)(=O)c3cn(C)cn3)cc2OC[C@H](C)N(Cc2cccc(F)c2)C[C@@H]1C,·,0.7,·,·,·,·,·
COc1cccc(CNC(=O)CSc2nnc3c(n2)[nH]c2ccccc23)c1,56.0*,-6.1,-0.9,-1.0,3.2,-1.4,3.1%
O=C(Cc1ccccc1)N1C[C@@H]2[C@H](c3ccccc31)[C@H](CO)N2C(=O)c1cccc(F)c1,·,4.2,·,·,·,·,·
CO[C@@H]1CN(C)C(=O)c2cc(NC(=O)c3ccccc3F)ccc2OC[C@H](C)N(CC2CCOCC2)C[C@H]1C,·,2.2,·,·,·,·,·
COc1cccc2c1N1C(=O)c3c(C(=O)O)cccc3C1CC2(C)C (stereo unspecified),101.1*,·,0.6,·,-5.0,3.0,-1.1%
CCN(CC)CCNC(=O)c1c(C)[nH]c(/C=C2\C(=O)Nc3ccc(F)cc32)c1C,50.5*,·,·,·,·,·,-13.7%
C[C@@H]1CN([C@@H](C)CO)C(=O)c2cc(C#CC3CCCCC3)cnc2O[C@H]1CN(C)C(=O)c1ccncc1,·,-2.8,·,·,·,·,·
NNC(=O)c1cc(O)c(O)c(O)c1,+,77.0*,80.9*,-7.3,-3.4,-2.8,-10.6%
SMILES,NSD2 HMT inh,Casp6 inh,C-LANA FP,HDAC3 inh,Keap1-Nrf2 PPI,N-glyco inh,Alpha artifact
CN(C)S(=O)(=O)c1ccc(NC(=O)CCNC(=O)c2ccco2)cc1,58.5*,-3.5,0.2,2.4,-4.0,-0.6,0.1%
N=C1C(c2nc(-c3ccc(F)cc3)cs2)=C(O)CN1Cc1ccc(Cl)cc1,127.7*,·,-0.1,-0.4,-5.4,2.6,0.2%
CCCNC(=O)Nc1ccc2c(c1)OC[C@H](C)N(Cc1cncnc1)C[C@@H](C)[C@@H](OC)CN(C)C2=O,·,-6.3,·,·,·,·,·
Cc1cccc(N2CCN(S(=O)(=O)c3c(C)nc4scc(C)n4c3=O)CC2C)c1 (stereo unspecified),105.0*,-0.4,0.5,7.4,2.9,-1.3,1.2%
Cc1ccc2cc(/C=C/C(=O)c3ccco3)c(Cl)nc2c1,1.9,-1.4,·,1.2,·,21.0,·
CC(=O)c1cccc(NC(=O)CC2CCCC2)c1,52.6*,1.9,0.5,0.7,1.7,2.1,-2.7%
CCC(=O)Nc1ccc2c(c1)OC[C@H](C)N(Cc1ccccn1)C[C@H](C)[C@H](OC)CN(C)C2=O,·,-1.3,·,·,·,·,·
COc1ccc2c3c(n(C)c2c1)[C@@H](CO)N(C(C)=O)CC31CCN(C(=O)C2CCOCC2)CC1,·,-1.4,·,·,·,·,·
COc1ccc(-c2csc(Nc3ccc(S(=O)(=O)Nc4cc(C)on4)cc3)n2)cc1C,63.1*,21.2,4.5,0.8,-7.8,0.2,-1.7%
COc1ccc(C2CC(c3ccc(Cl)cc3)=NN2C(C)=O)cc1 (stereo unspecified),54.5*,5.3,-1.9,1.4,-4.9,-1.8,-4.2%
Cc1ccc(NC(=O)CCNC(=O)c2ccco2)cc1,-3.4,·,-0.9,1.1,-2.5,0.9,·
C[C@H](CO)N1C[C@H](C)[C@@H](CN(C)S(=O)(=O)c2ccc(Cl)cc2)Oc2c(NS(=O)(=O)c3cccs3)cccc2C1=O,·,-0.8,·,·,·,·,·
C[C@@H]1CN([C@@H](C)CO)C(=O)c2cccc(NC(=O)Nc3ccc(C(F)(F)F)cc3)c2O[C@@H]1CN(C)CC1CCCCC1,·,-2.0,·,·,·,·,·
N#CC1=C2SCN(c3ccccc3)CN2C(=O)CC1c1ccccc1Cl (stereo unspecified),·,2.7,-1.6,-0.1,-3.0,0.5,·
Cc1ccc(S(=O)(=O)N(C)C[C@@H]2Oc3ncc(-c4ccncc4)cc3C(=O)N([C@@H](C)CO)C[C@@H]2C)cc1,·,0.7,·,·,·,·,·
CCN1C(=O)CC(C(C)C)N(C2CCCC2)c2nc(Nc3ccc(C(=O)NC4CCN(C)CC4)cc3OC)ncc21 (stereo unspecified),·,·,-1.0,·,1.4,17.7,·
COc1cc(/C=C/[N+](=O)[O-])ccc1OCc1cccc(C(=O)O)c1,81.8*,·,·,·,·,·,-17.9%
Cc1ccc2c(c1)/C(=C/c1ccc(F)cc1)C(=O)N2,-0.7,2.2,-1.1,10.6,-2.3,11.1,·
Cc1ccc(S(=O)(=O)NCC[C@H]2CC[C@@H](NC(=O)Nc3cccc(F)c3)[C@@H](CO)O2)cc1,·,1.2,·,·,·,·,·
Nc1c(C(=O)Nc2ccc(Br)cc2)sc2nc(-c3ccco3)ccc12,-1.7,·,-1.2,-1.7,-0.9,1.9,·
